Assay outcomes from PubChem BioAssay.
KCNQ2 enhance: KCNQ2 (rat) channel potentiation; O88943; CHO-K1 KCNQ2, FluxOR thallium flux fluorescence; hits give high values; B-score at 10 µM; 310,000 compounds, 0.54% hits; AID 2239;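 active = fluorescence ratio B-score at least 3 SD of library B-scores, with initial fluorescence B-score within 3 of them, cut at about 5.3 in these data; same plate scores as AID 2156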;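 note: B-score of peak minus minimum over baseline fluorescence ratio after K+ and Tl+ stimulus; positive B-score means potentiation of KCNQ2 with more thallium influx and brighter signal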
KCNQ2 inh: KCNQ2 (rat) channel inhibition. O88943. CHO-K1 KCNQ2, FluxOR thallium flux, 20 min; hits give low values. B-score at 10 µM. 310,000 compounds, 1.1% hits. AID 2156;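 active = fluorescence ratio B-score at most minus 3 library SDs, with starting brightness B-score within 2 library SDs, cut at about -5.5 in these data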
Kir21 conf inh: confirmation of mouse Kir2.1 potassium channel inhibitors; shares compounds with KCNQ2 enhance; Kir2.1-expressing cells, FluxOR thallium flux fluorescence; hits give low values; Tl flux remaining, % of negative control (hits give low values), % at 10 µM; 2,300 compounds, 41% hits; AID 2032;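 active = Primary-screen hit whose thallium flux fell at least 3 control SD below untreated wells in both duplicates, with normal baseline fluorescence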;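 note: 0% = blank wells without stimulus and 100% = stimulated no-compound controls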
HEK293 ctr: parental HEK293 activity in Kir2.1 inhibitor counter-screen; shares compounds with KCNQ2 enhance; parental HEK293 cells, FluxOR thallium flux fluorescence; 0% = unstimulated blank wells; FluxOR signal as % of negative control (100 = no effect), % at 10 µM; 2,300 compounds, 19% hits; AID 2105;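 active = dye signal at least 3 control SD above or below untreated wells in both duplicates, raw fluorescence within 3, either direction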;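 note: percent is based on the flux ratio of peak minus minimum fluorescence over baseline F0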
CHO-K1 Tl ctr: counter-screen for KCNQ2 potentiators: effect in parental CHO-K1 cells. FluxOR thallium flux fluorescence; zero = vehicle mean+3SD, 100% = vehicle-minus-blank window. shares compounds with KCNQ2 enhance. 1,200 compounds, 43% hits. activity increase over 3SD of controls, % at 10 µM;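 active = signal rise of at least 3 SD above the untreated control mean, in both duplicate wells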;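 note: counter screen of KCNQ2 potentiator hits so any rise reflects channel-independent effects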
KCNQ1 sel pot: selectivity of KCNQ2 potentiators: effect on human KCNQ1; shares compounds with KCNQ2 enhance; CHO KCNQ1 stable, FluxOR thallium flux fluorescence; beyond 3SD, as % of vehicle-control signal; 1,200 compounds, 28% hits; activation over 3SD threshold, % at 10 µM;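 active = fluorescence ratio rise of at least 3 SD of vehicle wells above their mean, in both replicate wells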;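 note: 0% = vehicle mean plus 3 SD and 100% = vehicle minus unstimulated blank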
KCNQ2 pot conf: rat KCNQ2 channel potentiator confirmation. shares compounds with KCNQ2 enhance. CHO-KCNQ2 cells, FluxOR thallium flux fluorescence. potentiation, less the hit threshold, % at 10 µM. 1,200 compounds, 68% hits;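 active = fluorescence ratio rising 3 SD or more over the vehicle control mean in both replicates, plus primary screen hit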;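 note: peak minus minimum thallium fluorescence divided by baseline after K/Tl stimulus; 0% = vehicle mean plus 3 SD and 100% = vehicle minus unstimulated blank difference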
Kir2-1 sel: tests whether KCNQ2 potentiators also affect mouse Kir2.1; shares compounds with KCNQ2 enhance; HEK293 Kir2.1, FluxOR thallium flux fluorescence; activity over 3SD threshold, % at 10 µM; 1,200 compounds, 2% hits;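 active = fluorescence ratio rise of at least 3 SD above the vehicle-control mean, seen in both replicates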;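 note: 0% = vehicle mean plus 3 SD and 100% = vehicle minus no-stimulus blank window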
KCNQ2 W236L MoA: rat KCNQ2 W236L mutant potentiation by KCNQ2 potentiators | shares compounds with KCNQ2 enhance | CHO KCNQ2-W236L, automated patch clamp current | current increase over 3SD of negative controls (%), hits give high values, % at 25 µM | 940 compounds, 10% hits | AID 2558;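 active = current increase at least 3 SD of the untreated controls above them in both duplicate recordings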
The depositor's hits bear a star; i = inactive; . = not tested or not shown. Most compounds without a hit are left out; they make up all but 1.6% or so of the library.

SMILES	KCNQ2 enhance	KCNQ2 inh	Kir21 conf inh	HEK293 ctr	others
CC1Oc2ccccc2N(CC(=O)Nc2ccc(F)cc2)C1=O (centres undefined)	1	i	.	.
COc1ccc(S(=O)(=O)N2CCc3ccccc32)cc1C(=O)N(CC(C)C)C1CCS(=O)(=O)C1 (centres undefined)	.	i	.	.
COC(=O)c1c(NS(=O)(=O)Cc2ccccc2)sc2c1CCCC2	13*	i	i	236%*	CHO-K1 Tl ctr=110*;KCNQ1 sel pot=-4;KCNQ2 pot conf=45*;Kir2-1 sel=-39;KCNQ2 W236L MoA=i
CCCc1cnc(NCCNCC(O)COc2ccc(Cl)c(Cl)c2)nc1 (centres undefined)	.	i	68%*	i
CCc1ccc(C(C)NC(=S)NC2CCCCC2)cc1 (centres undefined)	20*	i	i	i	CHO-K1 Tl ctr=15*;KCNQ1 sel pot=7.8*;KCNQ2 pot conf=72*;Kir2-1 sel=-50;KCNQ2 W236L MoA=i
O=C(O)CC/C(=N\NC(=O)c1ccccc1Br)c1ccccc1	.	i	.	.
C=CCOc1ccc(C(c2c(C)n(C)n(-c3ccccc3)c2=O)c2c(C)n(C)n(-c3ccccc3)c2=O)cc1	.	i	.	.
CCOC(=O)c1cc(CC)sc1NC(=O)COC	.	i	.	.
COc1cc2ncnc(NCCc3ccccc3)c2cc1OC	5.4*	i	i	131%*	CHO-K1 Tl ctr=11*;KCNQ1 sel pot=-9;KCNQ2 pot conf=-8;Kir2-1 sel=-21
Cc1cc(=O)[nH]c(SCC(=O)N2CCN(C(c3ccccc3)c3ccccc3)CC2)n1	10*	i	i	i	CHO-K1 Tl ctr=-2;KCNQ1 sel pot=9.2*;KCNQ2 pot conf=5.0*;Kir2-1 sel=-26;KCNQ2 W236L MoA=i
CC(NS(=O)(=O)c1ccc(Br)cc1)c1ccccc1 (centres undefined)	.	i	47%*	i
CC(C)O/C(=N\S(=O)(=O)c1ccc(Cl)cc1)c1ccccc1	.	i	66%*	i
CCCCC1(CC(=O)OC)C(=O)N(c2ccccc2)N(c2ccccc2)C1=O	.	i	.	.
Cn1c(=O)c2c(nc(Br)n2C/C=N/NC(N)=S)n(C)c1=O	.	i	.	.
CC(C)(C)NCCOCCOc1ccccc1-c1ccccc1	1.7	i	.	.
COc1ccc(CN(C)CC2CCCN(CCc3ccccc3C)C2)cc1O (centres undefined)	0.83	i	40%*	i
Cc1ccc(CNC(=O)C(=O)NCC2CCCN2S(=O)(=O)c2cc(C)ccc2C)cc1 (centres undefined)	.	i	.	.
COc1c(Cl)cc(-c2noc(C)c2C(=O)NC(C)C)cc1Cl	.	i	.	.
CC(C)(C)SCCNC(=O)CN(c1ccccc1)S(=O)(=O)c1ccc(F)cc1	.	i	.	.
OCCNCc1c(OCc2ccc(Cl)cc2)ccc2ccccc12	0.51	i	37%*	i
CN(CC(=O)Nc1cccc(F)c1)C(=O)CNS(=O)(=O)c1ccc(N(C)C)c([N+](=O)[O-])c1	.	i	.	.
O=C(O)CCCCCNC(=O)OCC1c2ccccc2-c2ccccc21	.	i	.	.
COc1ccc(C(=O)N[C@H](C(=O)OCc2cc(=O)oc3cc(C)ccc23)C(C)C)cc1	.	i	.	.
N=c1n(Cc2ccccc2)c2ccccc2n1CC(O)COc1ccccc1 (centres undefined)	.	i	38%*	i
CCc1nc(NC(C)(C)C)c2cnn(-c3ccccc3)c2n1	1.1	i	.	.
